About 79,000 compounds went through this panel and 15% of them were active in at least one assay; those are over-represented in the sample as a whole. The source made the active and inactive calls. Rule as the data show it: active = growth inhibition above about 70%; inactive = the rest.
Test: NCI Yeast Anticancer Drug Screen. Data for the mec2-1 strain (AID 157)
Conditions: S. cerevisiae mec2-1 strain, stronger effect = higher value; at 50.0 µM unless noted
Method in brief: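 Readout is yeast growth inhibition, normalised to vehicle-treated controls, in the mec2-1 strain exposed to compound.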

SMILES	growth inhibition
Cn1c(=O)c2[nH]c(Nc3cccc(Cl)c3)nc2n(C)c1=O	8.75% (inactive)
NC(N)=NC(N)=Nc1cc(Cl)c(Cl)cc1Cl	99.5% (active)
O=C1C=CC=C/C1=C1/SC(c2ccccc2)=C(O)N1c1ccccc1	-8.2% (inactive)
CC(=O)C(C)(CC#N)C(CC=O)CCC#N (stereo not given)	4.7% (inactive)
Cc1c2ccncc2c(C)c2c1[nH]c1ccc(O)cc12	14.2% (inactive)
CC1(C)OC(=O)N=C1c1ccccc1Cl	-18.4% (inactive)
O=Nc1c(O)c2ccccc2[nH]c1=O	33.6% (inactive)
Cc1ccc2[nH]c(C(=O)O)cc2c1	-6.8% (inactive)

Test: NCI Yeast Anticancer Drug Screen. Data for the sgs1 mgt1 strain (AID 161);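 also: 0% = growth of cultures given vehicle only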
Conditions: S. cerevisiae sgs1 mgt1 strain, stronger effect = higher value; at 50.0 µM unless noted
Method in brief: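 Yeast cells carrying a defined DNA-repair defect were exposed to test compounds. Growth inhibition was measured relative to vehicle-treated controls.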

SMILES	growth inhibition
CCCOC(=O)c1ccc([N+](=O)[O-])cc1	14.2% (inactive)
O=C1OC2C(O)C(CO)OC2n2c1cc(=O)[nH]c2=O (stereo not given)	9.4% (inactive)
CNCCc1cn(C2OC(CO)C(O)C(O)C2O)cn1 (stereo not given)	-22.3% (inactive)
NC(=O)C1CC1	-9.7% (inactive)
NC(=O)c1ccc(-c2csc(=S)[nH]2)s1	-15.5% (inactive)
OCCNc1ncnc2c1ncn2C1OC(CO)C(O)C1O (stereo not given)	-12.3% (inactive)
CC1SCc2nc3ccccc3n21 (stereo not given)	27.9% (inactive)
CNC(=O)C1C(=O)NC(=O)C1=C1CCCC1 (stereo not given)	4.8% (inactive)
O=C1OCCOCCOCCOCCOCCOC(=O)c2cccc1n2	20.4% (inactive)
O=S=Nc1c(Cl)cc(Cl)cc1Cl	1.55% (inactive)
ClCc1ccccc1C(c1ccccc1)c1ccccc1	7.1% (inactive)
CC(C)(C)NC(=O)CCCl	16.5% (inactive)

Reference: PubChem BioAssay (NCI)
